Screening data deposited in PubChem by Broad Institute.
Most compounds without a hit are left out; they make up all but 6.7% or so of the library.
Tcruzi prolif = T. cruzi intracellular proliferation inhibitors, primary screen, cell-based, beta-gal Tulahuen parasites, NIH3T3 host, luminescence | AID 624255, 2012 | hit rate 5.9% among 77,000 | inhibition, % at 8.34 µM | T. cruzi beta-gal in NIH3T3, GalScreen luminescence, 90 h;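 active = mean inhibition above about 93%, with at least 55% of replicates each passing it, limit read from the data, passing the limit was not always enough; inconclusive = only one of those two conditions holds; inactive = neither condition holds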
Pf Dd2 inh = P. falciparum Dd2 growth inhibitors, primary screen, SYBR Green fluorescence, single dose replicates | activity change, % at 10 µM | AID 1159554, 2015 | hit rate 2.3% among 94,000 | 72 h; stronger effect = lower value; in the data active = activity change below about -80%; inconclusive = no clear call, values can overlap the other calls
C diff HTS = C. difficile growth inhibitors, primary screen, HTS; Clostridium difficile clinical isolate growth, OD600, 24 h; stronger effect = lower value; growth activity, negative = inhibition, % at 16 µg/mL (by protocol); hit rate 0.25% among 86,000; AID 1259249, 2017;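 active = mean growth activity at or below -80% and every replicate also at or below -80%; inconclusive = mean at or below -80% but some replicate above -80%; inactive = mean growth activity above -80%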
Each line names hits and unclear results; the compound was inactive in the other large screens.

COc1ccc(NC(=O)N2CC3(C2)CN(C(=O)C2CCC2)[C@H](CO)c2c3c3ccc(OC)cc3n2C)cc1	Pf Dd2 inh -88 (no result: Tcruzi prolif)
COc1ccc(NC(=O)N2CCCCN3[C@H](CO)[C@H](c4ccc(C#Cc5ccccn5)cc4)[C@@H]3C2)cc1	Pf Dd2 inh inconclusive
C[C@@H]1CCCCO[C@H](CN(C)S(=O)(=O)c2ccc(Cl)cc2)[C@@H](C)CN([C@@H](C)CO)C(=O)c2cc(NC(=O)Nc3ccc(F)cc3)ccc2O1	none
COc1ccc(S(=O)(=O)N(C)C[C@@H]2Oc3ncc(C#Cc4ccc(OC)c(OC)c4)cc3C(=O)N([C@H](C)CO)C[C@@H]2C)cc1	none
CN(C)C(=O)c1cccc(-c2ccc([C@@H]3[C@H](CO)N4CCCCN(C(=O)C5CCCC5)C[C@@H]34)cc2)c1	none
C[C@H]1CN([C@@H](C)CO)S(=O)(=O)c2ccc(-c3ccncc3)cc2O[C@H]1CN(C)C(=O)Nc1ccc(C(F)(F)F)cc1	none
CS(=O)(=O)Nc1ccc2c(c1)[C@@H]1C[C@H](CC(=O)N3CCc4ccccc4C3)O[C@H](CO)[C@@H]1O2	none (no result: Tcruzi prolif)
C[C@@H]1CN([C@H](C)CO)C(=O)c2cc(NS(C)(=O)=O)ccc2O[C@@H](C)CCCCO[C@@H]1CN(C)Cc1ccc(Cl)c(Cl)c1	Pf Dd2 inh -88
C/C=C/c1ccc([C@H]2[C@@H](CO)N(CC3CCCC3)C23CN(C(=O)CC2CC2)C3)cc1	Pf Dd2 inh -87 (no result: Tcruzi prolif)
CC(C)CC#Cc1ccc2c(c1)O[C@@H](CN(C)Cc1cccc(F)c1)[C@H](C)CN([C@@H](C)CO)S2(=O)=O	Pf Dd2 inh -84.5
COc1ccc(S(=O)(=O)Nc2ccc3c(c2)C(=O)N([C@H](C)CO)C[C@@H](C)[C@@H](CN(C)C(=O)Nc2cccc4ccccc24)OCCCC[C@@H](C)O3)cc1	Pf Dd2 inh -85.7 (no result: C diff HTS)
CCCNC(=O)N1CC2(CCN(Cc3cccc(OC)c3)CC2)c2c(n(C)c3cc(OC)ccc23)[C@@H]1CO	Pf Dd2 inh -89 (no result: Tcruzi prolif)
CC(C)NC(=O)Nc1cccc2c1O[C@@H](CN(C)C(=O)Nc1ccc(F)cc1)[C@@H](C)CN([C@@H](C)CO)C2=O	none
COc1ccc(CN2CC3(C2)CN(Cc2ccc4c(c2)OCO4)[C@H](CO)c2[nH]c4cc(OC)ccc4c23)cc1	Pf Dd2 inh -87 (no result: Tcruzi prolif)
C[C@@H]1CN([C@@H](C)CO)C(=O)Cc2cc(NC(=O)Nc3ccc4c(c3)OCO4)ccc2O[C@H]1CN(C)Cc1ccc(Oc2ccccc2)cc1	Pf Dd2 inh -81
CO[C@H]1CC[C@H]2CCN(C)C(=O)C[C@H](c3ccccc3)CN(C)C(=O)c3cc(C#N)ccc3OC[C@H]1O2	none (no result: Pf Dd2 inh)
C[C@@H]1CN([C@@H](C)CO)C(=O)Cc2cc(NC(=O)Nc3ccc(F)cc3)ccc2O[C@H]1CN(C)CC1CCCCC1	Pf Dd2 inh -89
CCCN(C)C[C@H]1OCCCC[C@@H](C)Oc2ccc(NS(=O)(=O)c3cccs3)cc2C(=O)N([C@@H](C)CO)C[C@@H]1C	Pf Dd2 inh -90
C[C@@H]1CCCCO[C@H](CN(C)Cc2ccc(Cl)c(Cl)c2)[C@@H](C)CN([C@@H](C)CO)C(=O)c2cc(NC(=O)NC3CCCCC3)ccc2O1	none (no result: Tcruzi prolif)
C[C@@H]1CN([C@H](C)CO)C(=O)c2ccccc2-c2ccccc2CO[C@@H]1CN(C)Cc1ccncc1	none
C[C@H](CO)N1C[C@H](C)[C@H](CN(C)CC2CC2)Oc2cc(C#Cc3ccccn3)ccc2S1(=O)=O	none
C[C@H]1CN([C@@H](C)CO)C(=O)c2cc(NC(=O)CCCN(C)C)ccc2O[C@H]1CN(C)S(=O)(=O)c1ccc(F)cc1	none
C[C@@H]1CN([C@@H](C)CO)S(=O)(=O)c2ccc(C#Cc3ccc(F)cc3)cc2O[C@H]1CN(C)C(=O)NC1CCCCC1	none
COC(=O)C[C@@H]1C[C@@H]2c3cc(NC(=O)c4cccnc4)ccc3O[C@@H]2[C@H](CO)O1	none
C[C@H]1CN([C@@H](C)CO)C(=O)Cc2cc(NC(=O)c3ccncc3)ccc2O[C@@H]1CN(C)Cc1ccc(Oc2ccccc2)cc1	none
Cc1ccc(S(=O)(=O)Nc2ccc3c(c2)C(=O)N([C@@H](C)CO)C[C@H](C)[C@@H](CN(C)C(=O)Nc2cccc4ccccc24)OCCCC[C@@H](C)O3)cc1	Pf Dd2 inh -85
C[C@H]1CN([C@@H](C)CO)S(=O)(=O)c2ccc(C#CCN(C)C)cc2O[C@@H]1CN(C)C(=O)C1CCCCC1	none (no result: Tcruzi prolif)
COc1cccc(C#Cc2ccc([C@@H]3[C@@H](CO)N(C(=O)C4CCC4)[C@H]3C#N)cc2)c1	none
C[C@H](CO)N1C[C@H](C)[C@H](CN(C)C(=O)Nc2cccc3ccccc23)Oc2ncc(-c3cccc(F)c3)cc2C1=O	none (no result: Tcruzi prolif)
C[C@@H]1CCCCO[C@@H](CN(C)C(=O)Nc2cccc3ccccc23)[C@H](C)CN([C@H](C)CO)C(=O)c2cc(NC(=O)Nc3ccc4c(c3)OCO4)ccc2O1	Pf Dd2 inh -90
C[C@H](CO)N1C[C@H](C)[C@H](CN(C)Cc2ccc(C(=O)Nc3ccccc3N)cc2)Oc2ccc(NS(=O)(=O)c3ccc(F)cc3)cc2CC1=O	Pf Dd2 inh -81.9
Cc1ccc(S(=O)(=O)Nc2ccc3c(c2)C(=O)N([C@H](C)CO)C[C@@H](C)[C@H](CN(C)S(=O)(=O)c2ccccc2)O3)cc1	none
CN(C)CC#Cc1ccc([C@@H]2[C@@H](CO)N3C(=O)CN(C(=O)Cc4cccnc4)C[C@@H]23)cc1	none (no result: Tcruzi prolif)
CCC(=O)N1CCC2(CC1)CN(Cc1ccc3c(c1)OCO3)[C@@H](CO)c1c2c2ccc(OC)cc2n1C	Pf Dd2 inh -91 (no result: Tcruzi prolif)
Cc1noc(C)c1S(=O)(=O)Nc1cccc2c1O[C@@H](CN(C)Cc1ccc(C(=O)Nc3ccccc3N)cc1)[C@@H](C)CN([C@H](C)CO)C2=O	none (no result: Tcruzi prolif)
C[C@@H]1CN([C@@H](C)CO)C(=O)Cc2cc(NS(=O)(=O)c3cccs3)ccc2O[C@H]1CN(C)S(C)(=O)=O	none
COCC(=O)N1CCC2(CC1)CN(Cc1ccc3c(c1)OCO3)[C@@H](CO)c1c2c2ccc(OC)cc2n1C	none (no result: Tcruzi prolif)
C[C@H]1CN([C@@H](C)CO)C(=O)Cc2cc(NC(=O)Nc3ccc4c(c3)OCO4)ccc2O[C@@H]1CN(C)Cc1ccc(Oc2ccccc2)cc1	none
CN(C[C@@H]1N[C@H](CO)[C@@H]1c1ccc(-c2cccc(F)c2)cc1)C(=O)C1CCC1	none
O=C(C[C@H]1CC[C@H](NC(=O)NC2CCCCC2)[C@@H](CO)O1)NCc1ccc(F)cc1	none (no result: Tcruzi prolif)
C[C@H](CO)N1C[C@H](C)[C@H](CN(C)S(C)(=O)=O)Oc2ccc(NC(=O)Cc3cn(C)c4ccccc34)cc2CC1=O	none
Cc1cccc(S(=O)(=O)N2CCCCN3[C@@H](CO)[C@@H](c4ccc(C#C[C@@H](C)O)cc4)[C@@H]3C2)c1	none
